In the supplement of paper PMC6555819:

These sequences were tested on VDR:RXRa (NR concentration 270 nM, RXRa partner concentration 90 nM) (assay: PBM binding z-score (relative to random genomic background probes); higher = stronger binding; sequences stand for … in GC…GCGATTGACAGCGTAGAATGAAGG).
Method: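 Protein-binding microarray (Agilent 4x180K custom design, double-stranded 60-nt probes: 5' GC cap, 34-nt variable region, 24-nt constant primer region; full probe sequence given). Purified or IVT nuclear receptor:RXRα heterodimers (3:1 NR:RXRα, mostly 270:90 nM) or homodimers were incubated for 1 h in PBS with 2% milk and no ligand, then detected with Alexa488 antibodies. Fluorescence from o1-orientation probes (~5 replicates averaged) was converted to z-scores against 500 random hg19 background probes. Variable regions are seed direct-repeat (DR0–DR5) sites, all their single-nucleotide variants and half-site ablations.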
With ATCGAGAGGTCGACGAGGTGAGTATACACCGTTT the PBM binding z-score was 4.87.
Sequence ATCGAAAGGTCGAGGTGAGTATTGAGAAAGGGAA has a PBM binding z-score of 2.46.
CGAACTGGGTCAAGGACAGTGAATCTCCGCACGC was tested, and the PBM binding z-score was 1.46.
Work on ATCGAAAGGTCGAAGGTGAGTATACCCACCCGAA yielded a PBM binding z-score of 2.91.
For ACAGACAGGTGATGAAGGTAAGTCAGGCTATCAT, the PBM binding z-score was -0.133.
TCTATTAGTTGTTTAGGGCAACCGAAACAGCGGA showed a PBM binding z-score of 0.707.
For AGAACGAGGGCACGCTGAGTTGATCGCAGAGTAG, the PBM binding z-score was 2.12.
GCTAGTTGGTCAGTAGAAGGTCACACACCGGTCG gave a PBM binding z-score of 2.65.
Work on TGTCAAAGTTCAAAGGTAACGTCAGTATCCACAC yielded a PBM binding z-score of 5.11.
For GCTGCTAGGTCAGGTCGGTCAGCTAACGGGTACG, the PBM binding z-score was 1.09.
GTACCAAGGTGAATAGGTCGTTGGTGAGTAGGCG was tested, and the PBM binding z-score was 0.678.
In the case of TCAGACAAGTGAAGGTAACTCAGGTACGCAGTCG, the PBM binding z-score is reported as 0.46.
With TCATATTGGTAATACAGGTGAAAGTCGGCATCTA the PBM binding z-score was 1.12.
GGTCGGAGGACAAGGTCAGAGCTTTGTCCGTAGA showed a PBM binding z-score of 1.78.
For TCATATAGGTAAAAGGTTAAAGTCGGTGTGGTAA, the PBM binding z-score was 2.73.
In the case of TCATATAGGTATAAGGTGAAAGTCGGTGTGGTAA, the PBM binding z-score is reported as 1.06.
In the case of GCTTGTAGATCAAGGTCAAGAAAGACTAAGCTAA, the PBM binding z-score is reported as 2.67.
For CGTCCAAGGTCAGAGCGGTCAGTGAATGCCGAGT, the PBM binding z-score was 5.45.
Sequence TAGCCTAGGTCATGCGGGCTAGTATAGTGTCGGC has a PBM binding z-score of 2.11.
Work on TCTAGCAGGCCAGAGGGTCACTCATGAGGTACGG yielded a PBM binding z-score of 1.4.
Sequence TCTATTATTTGAAGGGCAACCGACGAGTCCGTTT has a PBM binding z-score of 1.55.
Sequence CCAGCCAGGTGAGAAGGTAACTCAGCCTCGATTA has a PBM binding z-score of -0.314.
CCGAGTAGGTTATGGGGCATTCACGCAACGGTGA showed a PBM binding z-score of -0.0125.
CCTAGCAGGCCAGGGCCACTCAAGCATTTCGCTT showed a PBM binding z-score of -1.03.
ACTTACGGGTCAACGCGGTTATAGCACGCGTATA showed a PBM binding z-score of 6.31.
For ACCTCTAGGTAACAAGTTCAGTGAAAGAGAGGAC, the PBM binding z-score was 1.59.
In the case of TCATATAGGTAAATGCTAGGTGAAAGTTCGATCT, the PBM binding z-score is reported as 1.22.
Sequence AGAACGATGGCAATGAGTTGATAGCACGGGTGGC has a PBM binding z-score of 0.528.
In the case of CCTAGCAGGCCGATCTGGGTCACTCAAGGCTTGA, the PBM binding z-score is reported as 0.114.
Sequence CCTTACGGGTCACGATGTTATAGCACGACGAGCG has a PBM binding z-score of 3.73.
Work on ATCTCTAGGTAAAGTTCAGTGGAAGATCGATAGA yielded a PBM binding z-score of 1.44.
TCGAGTAGGGTAGTCGGGGCATTCAGCCAACATA was tested, and the PBM binding z-score was 0.167.
Work on TCTTGTAGGTCAACAGGAGGTTAAGAAAGATCGA yielded a PBM binding z-score of 3.79.
In the case of ATATGTAGGTTATCGGGTCATTCAGTTTGCGCAT, the PBM binding z-score is reported as 5.
With GCTAGTTGGTCAGGAAAAGGTCACACACCGGTCG the PBM binding z-score was 3.66.
CGTCCAAGGTCAGCAGCTCAGTGAAAGCGACGTG gave a PBM binding z-score of 2.09.
Work on CGTCCAAGGTCAGCAGATCAGTGAAAGCGACGTG yielded a PBM binding z-score of 2.37.
Sequence CGTACTGGGCCAAGGTCATTGATCAGTCAAAGCA has a PBM binding z-score of 3.3.
AGCATGAGGTTATTAAGATCAGGGAATTGCGGTC showed a PBM binding z-score of 2.36.
For AGACCAAGGTGATCGTGAGGTCGTTGATACTAAC, the PBM binding z-score was 3.12.
